# From paper PMC5540273 (PLoS ONE, 2017)
# What was measured:
# Details in all cases: concentration: 1 μM,replicates: in singlicate; n = 1
# [1] = test system: JAK1(JH2domain-pseudokinase)
# [2] = test system: JAK2(JH1domain-catalytic)
# [3] = test system: JAK3(JH1domain-catalytic)
# JNK1 = test system: T1, JNK1
# T1 construct: gene MAPK8
# JNK2 = test system: T2, JNK2
# T2 construct: gene MAPK9
# JNK3 = test system: T3, JNK3
# T3 construct: gene MAPK10
# KIT-autoinhibited = test system: KIT-autoinhibited
# KIT = test system: KIT
# LATS1 = test system: LATS1
# LATS2 = test system: LATS2
# LCK = test system: LCK
# LIMK1 = test system: LIMK1
# LIMK2 = test system: LIMK2
# LKB1 = test system: T4, LKB1
# T4 construct: gene STK11
# LOK = test system: T5, LOK
# T5 construct: gene STK10
# LRRK2 = test system: LRRK2
# LTK = test system: LTK
# LYN = test system: LYN
# LZK = test system: T6, LZK
# T6 construct: gene MAP3K13
# MAK = test system: MAK
# 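Note: KINOMEscan kinase panel screen.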
Structure (SMILES),%Inh [1] [%],%Inh [2] [%],%Inh [3] [%],%Inh (JNK1) [%],%Inh (JNK2) [%],%Inh (JNK3) [%],%Inh (KIT-autoinhibited) [%],%Inh (KIT) [%],%Inh (LATS1) [%],%Inh (LATS2) [%],%Inh (LCK) [%],%Inh (LIMK1) [%],%Inh (LIMK2) [%],%Inh (LKB1) [%],%Inh (LOK) [%],%Inh (LRRK2) [%],%Inh (LTK) [%],%Inh (LYN) [%],%Inh (LZK) [%],%Inh (MAK) [%]
FC(F)(F)c1cc(Br)cc(Nc2nccc(-c3cnn4ncccc34)n2)c1 [GW810578],80,0,0,0,5,1,63,100,0,6,4,0,0,14,25,58,18,8,0,55
CS(=O)(=O)c1cccc(CNc2nc(Nc3ccc4c(c3)[C@@H]3C[C@@H]4CNC3=O)ncc2C(F)(F)F)c1,91.1,98.4,100,38,30,46,39,42,24,45,0,0,0,12,81,72,5,25,0,0
COc1cc2nccc(Nc3ccc(Oc4ccccc4)cc3)c2cc1OC.Cl [GI261656],0,100,0,4,10,0,0,79,0,9,99.2,0,14,13,0,0,0,71,5,1
CCNCC(Cc1ccccc1)NC(=O)c1cc(Br)c(-c2ccnc3[nH]ccc23)s1.Cl.Cl (centres unmarked) [GSK1383280],0,82,87,33,10,1,0,50,43,82,11,21,23,0,0,0,0,0,0,44
Cc1ccc(Nc2ccnc(Nc3ccc4c(c3)CS(=O)(=O)C4)n2)cc1O.Cl [GW579362],99.1,99.1,98.2,98.4,87,95.1,41,99.8,0,21,97.3,35,49,29,83,79,55,84,58,73
COC(=O)c1cccc(NC(=O)NC2CCN(c3ccnc(NCc4ccc(F)cc4)n3)CC2)c1 [GSK1379860],0,6,0,7,23,3,0,7,0,0,4,4,0,0,0,8,0,0,0,28
CCOC(=O)N1CCC(n2cnc(-c3ccc(F)cc3)c2-c2ccnc(N)n2)CC1 [SB-219952],42,32,0,77,96.8,98.4,8,40,0,0,0,8,13,15,100,0,17,9,15,0
O=c1[nH]cc(-c2ccc(O)cc2)c2sc(-c3ccncc3)cc12 [GSK1033723],0,33,51,0,0,0,0,27,0,24,7,0,23,13,0,0,0,0,4,31
CC(=O)Nc1nc2cnc(Nc3cc(NC(=O)c4cccc(CC(C)(C)C#N)c4)ccc3C)nc2s1,25,0,0,33,41,43,36,100,7,47,72,0,2,1,55,9,2,58,15,0
Cc1cccc2c(-c3ccncc3)c(-c3ccc(F)cc3)nn12.Cl [GW461487],19,0,0,48,90,94,0,4,0,13,19,0,4,4,0,26,100,0,5,26
